Records with an inconclusive call do not appear. The source made the active and inactive calls. Calls follow the shape of the dose curve; as a rule, active = well fitted curve in the direction sought with a large enough effect; inconclusive = small, poorly fitted or top-dose-only effect, or effect the other way, or another doubt; inactive = no such curve, though single readings can be large or run the other way. *1 amine or outer side, *2 acyl side, *3 side chain or, on linkers, in order; H or OH if unused. Where a SMILES comes first, the peptide text is derived from it. Bridges are numbered along the chain shown (N, C = ends). Roman numbers before positions name the chains, in order. [ ]: non-standard residue; d: D form. ξ: configuration not given here. Actinocin(9to1) = Cc1c2oc3c(C)ccc(C(=O)[*:1])c3nc-2c(C(=O)[*:2])c(N)c1=O; ξNMeV = CNC(C(=O)O)C(C)C; ξV = CC(C)C(N)C(=O)O; Sar = CNCC(=O)O

The experiment can be described thus: qHTS Assay for Identification of Small Molecule Agonists for NFkB Signaling Pathway. (AID 624478). Conditions: NFkB pathway reporter cell assay, agonist mode, cells co-stimulated with 10 pM TNF alpha; series mostly up to 46.1 µM. As for the experimental part: The TNF alpha/NFkB signaling pathway was assayed in NFkB-bla cells (Invitrogen), a ME-180 cervical carcinoma line containing a stably integrated beta-lactamase reporter gene controlled by a NFkB response element. This reporter is induced by TNF alpha at 10 pM EC50 and inhibited by the proteosome inhibitor MG-132 at approximately 100 nM IC50. The assay was screened at the EC50 of TNF alpha activation to identify activators of TNF alpha/NFkB signaling
Cells were trypsinized, washed in assay medium (AM, OPTI MEM with 0.5% fetal bovine serum, 0.1 mM nonessential amino acids, 1 mM sodium pyruvate, 10mM HEPES pH 7.3, 100U/ml penicillin, and 100 ug/ml streptomycin) and plated at 1000 cells/5 uL/well into black clear-bottom 1536 well plates. After an overnight incubation at 37 C and 5% CO2, 23 nL of compound were delivered by a pin tool, 1 uL of TNF alpha (10 pM final concentration in AM) was added and plates were incubated at 37 C for 5 hrs. One uL of LiveBLAzerTM detector mix (Invitrogen) was added, the plates incubated at room temperature for 2 hrs, and fluorescence intensity at 460 and 530 nm emission was measured at 405 nm excitation by an Envision (Perkin Elmer).
In general terms: Quantitative high-throughput screening tests each substance at several concentrations.
For `Cc1nnc(C(C)C)n1C1CC2CCC(C1)N2CC[C@H](NC(=O)C1CCC(F)(F)CC1)c1ccccc1` (some centres undefined), the molecule was classed as inactive.

As for `CCCCCCCCCCCCCCCCCCOP(=O)([O-])OC1CC[N+](C)(C)CC1`, the outcome was inactive.

Take `CN(NC(=O)CC(=O)NN(C)C(=S)c1ccccc1)C(=S)c1ccccc1`: the call was inactive.

As for `O=C(O)CC/C=C\CC[C@H]1[C@@H](N2CCCCC2)[C@@H](O)C[C@@H]1OCc1ccc(-c2ccccc2)cc1`, the outcome was inactive.

With `O=c1cc(C2=CC=CC3Sc4ccccc4SC23)oc(N2CCOCC2)c1` (centres undefined), the molecule was classed as inactive.

On to `CC[C@@H](C(=O)O)C1CC[C@H](C)C([C@@H](C)[C@H](O)[C@H](C)C(=O)[C@H](CC)C2O[C@]3(C=C[C@@H](O)[C@]4(CC[C@@](C)(C5CC[C@](O)(CC)[C@H](C)O5)O4)O3)[C@H](C)C[C@@H]2C)O1` (some centres undefined), for which the call was inactive.

In the case of `CCOc1cc2ncc(C#N)c(Nc3ccc(OCc4ccccn4)c(Cl)c3)c2cc1NC(=O)/C=C/CN(C)C`, the molecule was called inactive.

With `C[C@@H]1CCN(C(=O)CC#N)C[C@@H]1N(C)c1ncnc2[nH]ccc12`, the molecule was classed as inactive.

As for `NC(=O)Nc1cc(-c2ccc(CN3CCOCC3)c(F)c2)sc1C(=O)N[C@H]1CCCNC1`, the molecule was called inactive.

On to `CC(NC(=O)Cc1cc(F)cc(F)c1)C(=O)NC(C(=O)OC(C)(C)C)c1ccccc1` (centres undefined), for which the molecule was classed as inactive.

As to `CCC1(O)CC2CN(CCc3c([nH]c4ccccc34)[C@@](C(=O)OC)(c3cc4c(cc3OC)N(C=O)[C@H]3[C@](O)(C(=O)OC)[C@H](OC(C)=O)[C@]5(CC)C=CCN6CC[C@]43[C@@H]65)C2)C1` (some centres undefined), the outcome was inactive.

As to `COC(=O)C1=C(C)NC(C)=C(C(=O)OCCCN2CCC(c3ccccc3)(c3ccccc3)CC2)[C@H]1c1cccc([N+](=O)[O-])c1`, the call was inactive.

Turning to `Cc1c2oc3c(C)ccc(C(=O)N[C@@H]4C(=O)NC(C(C)C)C(=O)N5CCC[C@H]5C(=O)N(C)CC(=O)N(C)C(C(C)C)C(=O)O[C@@H]4C)c3nc-2c(C(=O)N[C@@H]2C(=O)NC(C(C)C)C(=O)N3CCC[C@H]3C(=O)N(C)CC(=O)N(C)C(C(C)C)C(=O)O[C@@H]2C)c(N)c1=O` (some centres undefined) (I: T[ξV]P[Sar][ξNMeV] / II: T[ξV]P[Sar][ξNMeV]; ester I:1-I:C, II:1-II:C; linker I:N-II:N via Actinocin(9to1)), the outcome was inactive.

With `CNC1CCN(C(Cc2cccc(-c3ccncc3)c2)C(=O)c2sc3c(F)ccc(F)c3c2Cl)CC1` (centres undefined), the molecule was classed as inactive.

Source of the values: PubChem BioAssay (NCATS).
